From PubChem BioAssay AID624330 (Southern Research Specialized Biocontainment Screening …, 2012)
The whole screen tested about 340,000 compounds, of which about 2,100 (0.62%) were called active.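 The calls were made as follows: active = first-screen hits whose inhibition reached a set limit at any dose in the follow-up dose series; inconclusive = inhibition above the set first-screen limit but never retested; inactive = the rest.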 These entries were drawn from the full list. Entries with a potency or affinity are not part of this list.

What follows are compounds tested against Rac GTPase-activating protein 1 (Homo sapiens) (UniProt Q9H0H5) (assay: blockers of MgcRacGAP-driven Rac1 GTP hydrolysis – biochemical, ADP Hunter fluorescence, primary and confirmatory, confirmation (AID 624330;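 also: fluorescence reports GDP produced by GAP-driven GTP hydrolysis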)). Details: MgcRacGAP-stimulated Rac1 GTP hydrolysis, at 30 µM, hits give high values, GST-tagged Rac1 F28L mutant substrate.
Chain of Rac GTPase-activating protein 1 (Homo sapiens) (Q9H0H5 whole entry, looked up): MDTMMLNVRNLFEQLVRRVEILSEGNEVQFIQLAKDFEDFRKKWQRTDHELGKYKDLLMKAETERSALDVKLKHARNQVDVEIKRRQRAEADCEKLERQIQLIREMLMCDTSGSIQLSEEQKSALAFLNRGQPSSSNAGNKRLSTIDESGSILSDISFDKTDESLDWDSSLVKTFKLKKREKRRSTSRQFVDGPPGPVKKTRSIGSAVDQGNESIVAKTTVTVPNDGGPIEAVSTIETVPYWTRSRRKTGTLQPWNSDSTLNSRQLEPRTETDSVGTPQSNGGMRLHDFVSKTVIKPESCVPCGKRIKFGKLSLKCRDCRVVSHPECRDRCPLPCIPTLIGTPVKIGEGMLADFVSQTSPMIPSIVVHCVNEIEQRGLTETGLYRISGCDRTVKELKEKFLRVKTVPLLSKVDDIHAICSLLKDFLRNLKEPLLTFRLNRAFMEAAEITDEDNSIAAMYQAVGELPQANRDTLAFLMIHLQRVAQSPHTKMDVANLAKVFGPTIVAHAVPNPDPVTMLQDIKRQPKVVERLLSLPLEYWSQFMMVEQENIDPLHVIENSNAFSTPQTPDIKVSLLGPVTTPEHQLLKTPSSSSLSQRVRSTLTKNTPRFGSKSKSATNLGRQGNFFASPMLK

inhibition, inactive:
Cc1ccccc1C(=O)OCC(=O)Nc1cccc(S(=O)(=O)N2CCCCC2)c1 11.7%
CN(C)S(=O)(=O)c1ccc(Cl)c(NC(=O)COc2ccccc2[N+](=O)[O-])c1 6.09%
CCN(CC1CCCO1)C(=O)c1cc(COc2ccc(OC)cc2Cl)on1 (centres undefined) -11.4%
C[C@H](CO)N1C[C@H](C)[C@@H](CN(C)C(=O)Nc2ccccc2)Oc2c(NS(=O)(=O)c3ccc(F)cc3)cccc2C1=O 3.18%
Cc1ccc(OCC(=O)Nc2ccc3oc(=O)ccc3c2)cc1 4.26%
O=C(Cc1ccsc1)N1CCN(S(=O)(=O)c2cccc(F)c2)CC1 -3.87%
CCN1CCN(CC(=O)N2c3ccccc3CC2C)CC1 (centres undefined) 22.6%
CC1Cc2ccccc2N1C(=O)CN1CCCCC1 (centres undefined) 2.91%
CN(Cc1cccc(F)c1)C(=O)C1CC(=O)N(c2ccc3c(c2)OCCO3)C1 (centres undefined) 4.27%
Cc1c(Cl)ccc(S(=O)(=O)N2CCN=C2c2ccccc2)c1Cl 4.68%
Cc1cc(Cl)cc2sc(NC(=O)C3CC3)nc12 5.72%
Cc1cc(Cl)cc2sc(NC(=O)c3ccco3)nc12 5.28%
CCS(=O)(=O)CCSc1nc2ccccc2o1 -5.63%
C/C(O)=C\c1nc2ccccc2oc1=O 18.1%
CCCCCN1C(C)=CC(=C(C#N)C#N)C=C1C 9.16%
Cc1cccc2sc(N(CCN(C)C)C(=O)c3ccc4ccccc4c3)nc12 5.08%
O=c1[nH]cc(S(=O)(=O)N2CCN(c3ccc(F)cc3)CC2)c(=O)[nH]1 2.66%
Cc1cc(C(=O)Nc2nccs2)c2cc(F)ccc2n1 4.04%
Cc1ccc(S(=O)(=O)N2CCCCC2)cc1NC(=O)c1ccco1 15.5%
Cc1ccc(S(=O)(=O)N2CCOCC2)cc1C(=O)NCc1cccnc1 5.2%
Cc1ccc(S(=O)(=O)N2CCOCC2)cc1NC(=O)CNCc1ccccc1Cl 8.04%
O=C(Nc1cccc(S(=O)(=O)N2CCCCC2)c1)c1ccco1 -7.5%
O=C(COC(=O)c1ccco1)Nc1cccc(S(=O)(=O)N2CCCCC2)c1 0.12%
O=C(CNCc1ccco1)Nc1cc(S(=O)(=O)N2CCOCC2)ccc1N1CCCC1 24.8%
COc1ccc(CNC(N)=O)cc1OC 5.81%
CN(C)S(=O)(=O)c1ccc(NC(=O)CN2C(=O)NC3(CCCC3)C2=O)cc1 4.79%
CCCN(C(=O)c1c(CC)noc1C)c1c(N)n(Cc2ccccc2)c(=O)[nH]c1=O 7.17%
CC1(NC(=O)N2CCCCC2)CCS(=O)(=O)C1 (centres undefined) 6.45%
O=C1CC(c2ccc(F)cc2)CC(O)=C1C=NCCN1CCNCC1 (centres undefined) 10.7%
COc1ccc(-c2csc3ncnc(N4CCN(c5ccccc5OC)CC4)c23)cc1 8.39%
O=C(OCC(=O)N1CCN(C(=O)c2ccco2)CC1)c1ccc(Cl)nc1 2.2%
COCCNC(=O)c1ccc(N2CC3CC(C2)c2cccc(=O)n2C3)c(NC(=O)c2cc(OC)cc(OC)c2)c1 (centres undefined) 10.3%
COc1ccc(CNC(=O)C2CCC(=O)N(CC3CCCCC3)C2)cc1 (centres undefined) 8.55%
O=C(NN1C(=O)c2ccccc2NC1c1ccc([N+](=O)[O-])o1)c1ccc(Br)cc1 (centres undefined) 5.26%
O=C(Cn1c(NCCO)nc2ccccc21)NCCc1ccccc1 0.41%
Nc1nnc(SCC(=O)N2CCN(c3ccccc3)CC2)s1 2.87%
Cc1nc(Cc2ccccc2)sc1CC#N -3.31%
CC(C)CC(NC(=O)C(Cc1ccc(OCc2ccccc2)cc1)NC(=O)OC(C)(C)C)C(N)=O (centres undefined) 10.6%
COc1ccc(CC(=O)Nc2nc(C)cs2)cc1 12%
Cc1csc(NC(=O)CSc2nc(C)cs2)n1 3.74%
COc1ccc(-n2nnnc2SCC(=O)N2CCN(C(=O)c3ccco3)CC2)cc1OC 7.68%
CCCCNC(=O)CSc1nc2ccccc2n1S(=O)(=O)c1ccc(Br)cc1 2.01%
Cc1ccc(-c2n[nH]c(=S)n2/N=C/c2sccc2C)cc1 5.68%
O=[N+]([O-])c1ccccc1/C=N/n1c(-c2ccccc2)n[nH]c1=S 16.3%
S=c1[nH]nc(-c2cc(-c3ccccc3)n[nH]2)n1/N=C/c1cccs1 16.3%
Nc1nnnn1/N=C/c1cccc(O)c1 5.38%
Cc1ccsc1/C=N/n1c(-c2cc(-c3ccccc3)n[nH]2)n[nH]c1=S 11.8%
Cc1n[nH]c(=O)n(N=Cc2cccs2)c1=O 7.77%
Cc1cc(C)n(/N=C/c2cccc(O)c2)c(=O)c1C(N)=O 10.6%
O=[N+]([O-])c1ccccc1/C=N/n1c(C(F)(F)F)n[nH]c1=S 16.4%
C#CCOCCOCCOCCNc1nc(N2CCN(C(=O)[C@H](CCCCN)n3cc(CN)nn3)CC2)nc(N2CCN(C(=O)[C@H](CCCN=C(N)N)n3cc(C(N)[C@H](C)CC)nn3)CC2)n1 (some centres undefined) 7.55%
C/C(=N/OC(=O)c1ccccc1Br)c1ccc(C)cc1 6.4%
O=C(CN1CCCCCC1)Nc1cc([N+](=O)[O-])ccc1Cl 5.34%
Cc1cnc(NC(=O)c2cccc(S(=O)(=O)N3CCOCC3)c2)s1 1.86%
O=C(CCCOc1ccc(Cl)cc1Cl)N/N=C/c1ccc(Cl)cc1 10.9%
O=C1CC2(CCN(C(=O)c3ccccc3[N+](=O)[O-])CC2)Oc2ccccc21 -0.23%
CCOC(=O)c1ccc(N2C(=O)[C@@H](c3ccccc3)[C@H]2c2ccccc2)cc1 -2.09%
S=c1[nH]nc(-c2cc(-c3ccccc3)n[nH]2)n1/N=C/c1ccc(Br)s1 20.5%
S=c1[nH]nc(-c2ccccn2)n1/N=C/c1ccc(Br)s1 18.4%
